Test: probe aNOTCH2 binding on compound microarray – biochemical, small-molecule microarray, 635/667 nm fluorescence, primary screen (AID 1121);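 note: score merges feature fluorescence read at 667 nm with its signal to noise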
Settings: higher = more signal

Row | Structure (SMILES) | composite z-score
1 | CCCCCCc1nc(-c2ccc(OC)nc2)cc2c1[Si](C(C)C)(C(C)C)O[C@H]2c1ccccc1 | -0.166
2 | O=C(CS)NCCCCCCNC(=O)[C@@H]1C[C@@H]2C(=O)N[C@@H](Cc3ccccc3)C(=O)N2[C@@H]1c1cccc(OCCO)c1 | -0.0248
3 | COC(=O)[C@@]1(Cc2ccc(OC)cc2)[C@H]2c3cc(C(=O)N(C)C)n(Cc4ccc(S(C)(=O)=O)cc4)c3C[C@H]2CN1C(=O)c1ccccc1 | -0.168
4 | O=C1C[C@@](C(=O)NC2CC2)(c2ccc([N+](=O)[O-])cc2)[C@@H](c2ccc(CO)cc2I)N1C1CCCCC1 | -0.14
5 | CN1C=C(C(=O)OCCS(C)(=O)=O)C(C(=O)OCCS(C)(=O)=O)=CC(c2ccc(CO)cc2)=CC1C1CC1 (stereo not drawn) | -0.133
6 | O=C1NC(=O)C2C1C=CC(C(O)c1cc(C(F)(F)F)cc(C(F)(F)F)c1)N2Nc1ccccn1 (stereo not drawn) | -0.0486
7 | CN(C)CCCCCCNC(=O)[C@@H]1C[C@@H]2C(=O)N[C@@H](Cc3ccccc3)C(=O)N2[C@@H]1c1ccc(O)cc1 | -0.0276
8 | Cc1nc2cc(Br)ccc2c(=O)o1 | -0.124
9 | O=C(NC1CC1)[C@@H]1c2ccccc2C(=O)N(Cc2ccccc2Cl)[C@H]1c1ccc(CO)cc1 | -0.0411
10 | O[C@@H](Cc1ccccc1)[C@H]1C2C=CCCC=C2CN1Cc1cccc(Cl)c1 (stereo partly drawn) | 0.0018
11 | COCCOC(=O)N1C(=O)[C@@]2(c3cc(C#CCNC(N)=O)ccc31)[C@H](C(=O)N1CCN(c3ncccn3)CC1)[C@H]1C(=O)O[C@H](c3ccccc3)[C@H](c3ccccc3)N1[C@@H]2c1ccc(OCCO)cc1 | -0.108
12 | COCCOC(=O)N1C(=O)[C@@]2(c3cc(C#CCNC(N)=O)ccc31)[C@H](C(=O)Nc1nc3ccccc3s1)[C@H]1C(=O)O[C@H](c3ccccc3)[C@H](c3ccccc3)N1[C@@H]2c1ccc(OCCO)cc1 | 0.0949
13 | CC(C)C(O)C1C=CC2C(=O)N(c3ccccc3)C(=O)C2N1Nc1ccc([N+](=O)[O-])cc1 (stereo not drawn) | 0.185
14 | CCOC(=O)C[C@H]1[C@H](OC(=O)c2ccccc2-c2ccccc2)[C@@H](NC(=O)CC(C)C)c2cc(OCCCO)ccc2N1C(=O)Cc1ccc(OC)cc1 | -0.118
15 | C=C(CCCC)/C(=C/C[C@H](OC(C)=O)c1ccccc1OCCO)c1cc(C(=O)OC)ccc1OC | -0.117
16 | C=CCC(OC(C)=O)[C@@H]1[C@@H](N(Cc2ccc(-c3ccccc3)cc2)C(=O)Cc2ccc(OC)cc2)c2cc(OCCCO)ccc2N1C(=O)Cc1ccc2ccccc2c1 (stereo partly drawn) | -0.112
17 | COc1ccc(CCNC(=O)[C@@]2(Sc3ccc(C)cc3)CC(=O)N(C3Cc4ccccc4C3)[C@@H]2c2ccc(CO)cc2I)cc1 | -0.192
18 | COC(=O)[C@@]1(Cc2ccccc2)N=C(c2ccc(OCCCO)cc2)O[C@H]1c1ccccc1 | -0.0179
19 | COCCOC(=O)N1C(=O)[C@@]2(c3cc(C#CCC(C(=O)OC)C(=O)OC)ccc31)[C@H](c1ccccc1OCCO)N1[C@H](c3ccccc3)[C@H](c3ccccc3)OC(=O)[C@H]1[C@@H]2C(=O)N1CCN(c2ncccn2)CC1 | -0.0249
20 | C=C(CCCC)/C(=C/C[C@@H](OC(=O)c1ccncc1)c1ccc(OCCO)cc1)c1cc(C(=O)OC)ccc1OC | -0.123
21 | CCCCN1CC=CC23O[C@@H]4C=CCCOC(=O)C4[C@H]2C(=O)N(CCCCCCO)[C@@H]3C1=O (stereo partly drawn) | -0.175
22 | CN(C)CCCC[C@@H]1NC(=O)[C@H]2C[C@@H](C(=O)NCCCCCCN)[C@@H](c3ccc(O)cc3)N2C1=O | 0.419
23 | COc1ccc(-c2cc3c(c(-c4ccc(Oc5ccccc5)cc4)n2)[Si](C(C)C)(C(C)C)OC3)cn1 | -0.132

Reference: PubChem BioAssay
